# Measurements from the supplement of paper PMC9433436.
# ± gives the standard deviation of the averaged measurements. Whole data set: some 4,100 sequences, median “relative kcat/Km (krel) vs genomic leader AAAGAU” near 1.7, cut for the highest 2% near 6.5. The sample as a whole holds a higher share of the highest values than the screen did.
# Target: T1, E. coli RNase P holoenzyme (M1 P RNA + rnpA protein) (UniProt P0A7Y8)
# T1 sequence: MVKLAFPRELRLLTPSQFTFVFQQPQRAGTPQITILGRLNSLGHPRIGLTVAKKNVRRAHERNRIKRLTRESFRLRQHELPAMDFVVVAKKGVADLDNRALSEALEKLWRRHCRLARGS
# Assay: relative kcat/Km (krel) vs genomic leader AAAGAU (relative (reference leader = 1)); higher = faster RNase P cleavage
# Experimental: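 HTS-Kin: a pool of ptRNA-Met (21C construct) with all 4096 combinations of 5' leader nucleotides N(-6) to N(-1) was processed in vitro by E. coli RNase P (P RNA + rnpA/C5 protein) under multiple-turnover conditions at 37 C, pH 8, 17.5 mM MgCl2. Residual substrate was Illumina-sequenced at several fractions reacted, and relative kcat/Km (krel) was computed by internal competition kinetics, calibrated to the genomic leader (AAAGAU = 1). The listed hexamer is the varied N(-6)..N(-1) leader (DNA letters), and it sits between a fixed 5' stem-loop flank (GCAUGCACGAAAGUGCGUGCUAUGAA) and the mature tRNA-Met starting GGCUACGUAGCUCAGUUGG. Two technical replicates are averaged.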
# [1] = fraction of substrate reacted: ~9-10% (9.79% repeat 1, 9.1% repeat 2)
# [2] = fraction of substrate reacted: ~13-16% (15.68% repeat 1, 13.17% repeat 2)
# [3] = fraction of substrate reacted: ~26-29% (28.66% repeat 1, 26.4% repeat 2)
Sequence,relative kcat/Km [1],relative kcat/Km [2],relative kcat/Km [3]
TACATT,3.85 ± 1.4,5.11 ± 0.79,7.56 ± 3.7
TACCGG,–,–,1.29 ± 0.22
GTCCCT,2.62 ± 0.56,3.61 ± 0.74,5.58 ± 2.5
GGCATT,1.85 ± 0.77,2.15 ± 0.27,3.37 ± 1.4
TATCTA,2.06 ± 0.75,2.24 ± 0.15,2.97 ± 1.5
TGCTGA,1.907 ± 0.0028,1.69 ± 0.5,2.71 ± 1
CCCCAA,3.03 ± 1.2,3.57 ± 0.21,4.97 ± 1.6
CGTTGT,0.465 ± 0.32,–,1.21 ± 0.9
GTTTAG,–,1.86 ± 0.39,3.84 ± 1.2
GTCAAG,1.75 ± 0.96,2.63 ± 0.65,5.35 ± 2.1
CGTTAC,3.84 ± 0.72,5.28 ± 1.9,7.82 ± 2.9
CTAAAA,2.15 ± 0.51,2.43 ± 0.18,2.89 ± 0.88
TACTTT,3.77 ± 1.4,4.69 ± 0.54,6.8 ± 3.1
GTATCT,2.3 ± 0.54,3.23 ± 0.87,4.66 ± 1.9
CTCTAT,4.59 ± 0.51,6.38 ± 1.7,9.17 ± 4
TCCAGA,3.25 ± 0.89,4.62 ± 0.77,7.93 ± 2.3
TGATTC,1.39 ± 0.61,2.97 ± 1.2,3.89 ± 1.8
ATCCAT,3.89 ± 0.97,4.72 ± 1.4,7.14 ± 3.2
GCCAAT,3.15 ± 0.068,2.75 ± 1.7,4.52 ± 2.3
GCACGC,–,–,1.29 ± 1.2
TTCAAA,4.87 ± 2.9,6.52 ± 1.5,9.38 ± 3.5
ACATAT,2.86 ± 0.79,4.26 ± 0.58,6.5 ± 3.1
CGCTAA,3.07 ± 0.43,3.99 ± 1.2,5.96 ± 2.3
CACGCT,1.83 ± 0.24,2.25 ± 0.6,3.03 ± 0.94
GACATC,3.66 ± 0.77,3.95 ± 1.1,5.9 ± 2.2
CGACAT,3.05 ± 0.3,3.54 ± 1.1,4.82 ± 1.8

Sequence,relative kcat/Km [1],relative kcat/Km [2],relative kcat/Km [3]
CGTTAG,2.87 ± 1.6,2.22 ± 0.3,4 ± 1.2
TGCTGT,–,0.877 ± 0.71,1.11 ± 1.1
TTTTTT,3.31 ± 1.9,3.41 ± 0.27,4.9 ± 1.7
CGCTAC,3.79 ± 0.67,4.78 ± 2.6,6.76 ± 2.8
AACGAA,2.84 ± 0.7,3.68 ± 0.69,5.36 ± 1.9
GGAAAC,1.99 ± 1.4,1.61 ± 1.1,2.23 ± 0.17
CGTATA,2.37 ± 0.34,2.75 ± 0.17,3.94 ± 1.5
CACGAA,4.26 ± 1.8,6 ± 1.6,7.87 ± 2.6
TTCGGA,–,–,1.79 ± 1
CTTCCC,1.37 ± 0.18,1.5 ± 1.2,1.93 ± 0.53
GCTATG,–,–,1.51 ± 0.12
TTCAAG,2.98 ± 2.4,3.38 ± 0.47,5.77 ± 2
CACAGG,0.41 ± 0.093,–,1.35 ± 0.051
TTGCAG,–,–,1.37 ± 0.19
GGACAA,0.879 ± 0.43,1.34 ± 0.47,2.59 ± 0.96
TTCTAC,5.32 ± 1.5,7.7 ± 1.3,10.6 ± 4.4
ATCGAG,2.14 ± 2.1,1.29 ± 0.12,3.85 ± 0.66
TGTTGC,2.72 ± 0.32,2.95 ± 0.082,4.88 ± 1.9
CACAAA,3.35 ± 0.11,4.93 ± 1.2,6.59 ± 2.9
TACTAC,5.21 ± 2,6.73 ± 1.9,9.59 ± 4
AACAAG,–,1.32 ± 0.57,3.26 ± 0.69
AATTAT,3.11 ± 0.81,4.75 ± 0.82,5.76 ± 2.3
GTCACG,–,1.84 ± 0.86,3.97 ± 0.54
TAAAGA,1.01 ± 0.34,1.61 ± 0.79,3.01 ± 1.7
GTTGTT,0.832 ± 0.53,0.86 ± 0.24,1.07 ± 0.92
GTCGAC,3.76 ± 0.29,5.92 ± 1.9,9.01 ± 3.7

Sequence,relative kcat/Km [1],relative kcat/Km [2],relative kcat/Km [3]
TGCCGA,2.99 ± 0.37,2.99 ± 1.4,4.69 ± 1.9
AGTCAC,4.5 ± 2.3,4.987 ± 0.032,7.1 ± 2.9
ACATTT,2.32 ± 1.2,2.97 ± 0.19,4.45 ± 1.8
TAAAGG,–,–,0.833 ± 0.34
ACATAC,3.09 ± 1.3,3.78 ± 0.48,6.1 ± 2.7
TACCTT,2.52 ± 0.33,3.78 ± 0.62,5.64 ± 2.6
AACTGT,0.625 ± 0.14,0.97 ± 0.59,0.608 ± 0.51
TTCCGC,4.23 ± 1.3,5.35 ± 0.93,8.49 ± 3.5
AAAATC,2.07 ± 0.94,1.14 ± 0.28,1.37 ± 0.15
AATTGA,2.34 ± 0.47,3.16 ± 0.37,4.64 ± 1.2
AAGAAT,2.06 ± 0.33,1.89 ± 0.36,3.17 ± 1.4
GCTTAT,2.2 ± 0.24,3.15 ± 0.31,4.62 ± 1.7
GGGTAA,1.51 ± 0.8,1.31 ± 0.21,1.46 ± 0.55
TTTTAT,4.55 ± 1.4,5.6 ± 0.89,8.5 ± 3.9
CATTTG,–,–,1.49 ± 0.39
GGATGC,1.44 ± 0.27,1.71 ± 0.79,2.74 ± 1
CCCTGT,–,–,1.59 ± 0.87
CTTAGC,2.96 ± 1.3,3.29 ± 1.3,3.62 ± 0.95
GTTTGC,2.91 ± 0.62,3.18 ± 0.81,5.13 ± 1.9
AACGCA,2.99 ± 1.6,3.18 ± 0.58,4.32 ± 1.4
ATTCAT,2.95 ± 1.6,3.71 ± 0.32,5.56 ± 2.2
TTCTAG,4.08 ± 2.6,4.58 ± 0.56,7.01 ± 3.1
CCCTAG,3.11 ± 1.7,2.55 ± 0.57,4.45 ± 1.2
ACCGGT,–,–,1.78 ± 1.1
TAGTAC,4.35 ± 1.3,5.28 ± 0.82,7.85 ± 3.4
CGCGAA,2.89 ± 0.49,3.39 ± 1.2,4.94 ± 1.5

Sequence,relative kcat/Km [1],relative kcat/Km [2],relative kcat/Km [3]
TAATAT,3.78 ± 1.4,5.05 ± 0.28,7.45 ± 3.4
CCATAA,3.55 ± 1.6,2.67 ± 0.37,3.58 ± 0.78
CTACAC,2.87 ± 1.7,3 ± 0.59,4.74 ± 1.4
CTTTAC,4.38 ± 1.7,4.59 ± 1.3,6.2 ± 1.9
ATATAC,3.5 ± 2.1,3.99 ± 0.01,6.02 ± 2.1
TACGAG,–,1.58 ± 0.12,3.95 ± 1.1
TTCGCG,–,2.32 ± 0.79,3.87 ± 0.24
CCAGAC,2.22 ± 0.29,2.1 ± 1.1,3.22 ± 0.77
TCCTGA,3.23 ± 0.83,4.19 ± 0.42,6.6 ± 2.5
TACTAT,4.15 ± 0.89,6.07 ± 1.3,9 ± 3.9
GGGGAT,–,–,1.93 ± 1.9
AAATCA,1.55 ± 0.36,1.42 ± 0.17,1.8 ± 0.46
GCCTGG,–,–,0.776 ± 0.2
TATTGG,0.568 ± 0.24,–,1.46 ± 0.98
ATCCTA,3.22 ± 1.7,3.39 ± 0.28,4.55 ± 1.7
GCCTAA,2.35 ± 0.18,3.94 ± 0.16,7.08 ± 2.8
GTTAAG,–,1.6 ± 0.16,2.65 ± 0.77
GCTTAA,1.72 ± 1,2.36 ± 0.11,3.64 ± 0.66
TGGACT,1.76 ± 0.67,0.899 ± 0.057,0.76 ± 0.046
CTATAT,4.48 ± 1.6,5.55 ± 0.85,7.37 ± 2.9
CTCGAC,5.18 ± 1.3,6.72 ± 2.8,9.16 ± 4.6
TTCGTG,–,0.287 ± 0.27,2.01 ± 0.17
AGTGTG,–,–,0.473 ± 0.33
TATTAA,4.01 ± 2.3,5.12 ± 0.072,6.96 ± 2.6
